Experimental data: PubChem BioAssay (Tox21)
Records with an inconclusive call do not appear. Calls of active or inactive are those of the source. Calls come from the whole dose curve.

The compounds below were run against 5-hydroxytryptamine receptor 2A (Homo sapiens) (UniProt P28223) (assay: 5-hydroxytryptamine receptor 2A (HTR2A) small molecule antagonists, cell-based qHTS assay (AID 1963586; note: nearly all actives have a fitted effect of over 45% in size)). Settings: HTR2A-CHO cells, DOI-induced calcium flux, fluorescence; series mostly up to 61.5 µM; activity, negative = inhibition: at the top concentration.
Source text: National Center for Advancing Translational Sciences [NCATS]
Division of Preclinical Innovation [DPI]
U.S. Environmental Protection Agency [EPA]
National Institutes of Environmental Health Sciences [NIEHS]
National Toxicology Program [NTP]
U.S. Food and Drug Administration [FDA]
The HTR2A receptor is a subtype of the 5-HT2 receptor that belongs to the serotonin receptor family and is a G protein-coupled receptor (GPCR). The HTR2A-CHO cell line stably expressing human 5-hydroxytryptamine receptor 2A (HTR2A) can be used for screening antagonists of interactions between 5-HT2 and its ligands. The HTR2A-CHO calcium flux assay is a homogeneous fluorescence-based assay for detecting the intracellular calcium level using FDSS kinetic plate reader system.
Tox21 Assay Protocol Summary:
HTR2A-CHO cells were dispensed at 2000 cells/3uL/well in 1536-well black-clear bottom plates using a Multidrop Dispenser. After the assay plates were incubated at a 37 C/5% CO2 incubator for 18 h, 3 uL of Dye Loading Buffer was transferred to the assay plate by a Flying Reagent Dispenser. The assay plates were incubated at 37 C for 1h. For antagonist mode, 23 nL of compounds dissolved in DMSO, positive controls or DMSO only was transferred to the assay plate by a pin tool. After 5 min incubation at room temperature, 1.5 uL of 4-Iodo-2,5-dimethoxy-alpha-methylbenzeneethanamine hydrochloride (DOI) at 4nM was added to each well. The fluorescence intensity in the plates was measured using FDSS 7000EX kinetic plate reader for 3 min at 1 sec intervals.
% is set by controls: 0 for no effect and ±100 for the full control effect; potency is the fitted concentration of half-maximal effect.

Chain of 5-hydroxytryptamine receptor 2A (Homo sapiens) (P28223 whole entry, looked up): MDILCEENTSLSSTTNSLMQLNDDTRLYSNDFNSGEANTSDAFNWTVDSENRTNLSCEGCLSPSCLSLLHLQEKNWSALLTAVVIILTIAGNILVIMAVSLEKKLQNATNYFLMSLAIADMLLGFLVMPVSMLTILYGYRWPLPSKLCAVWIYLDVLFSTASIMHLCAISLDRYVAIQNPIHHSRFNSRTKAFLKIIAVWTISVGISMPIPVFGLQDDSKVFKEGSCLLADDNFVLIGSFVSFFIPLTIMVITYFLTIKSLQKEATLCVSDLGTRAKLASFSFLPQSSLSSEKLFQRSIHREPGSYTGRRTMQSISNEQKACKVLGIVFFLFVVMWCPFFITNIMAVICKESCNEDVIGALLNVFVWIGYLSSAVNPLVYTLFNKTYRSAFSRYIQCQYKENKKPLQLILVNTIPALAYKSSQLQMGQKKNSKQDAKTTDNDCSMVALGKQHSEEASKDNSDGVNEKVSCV

SMILES | activity, negative = inhibition | Potency
C/C=C(\C)C(=O)OCC/C=C\CC | 0.306% (inactive) | 
COc1cc(C)ccc1C(C)C | -6.29% (inactive) | 
CCOC(=O)Oc1ccc(CCNC(=O)[C@H](CCSC)NC(C)=O)cc1OC(=O)OCC | 10.8% [at 28.5 µM] (inactive) | 
COc1ccc2sc(C(=O)Nc3nnn[nH]3)c(OC(C)C)c2c1 | 11.4% (inactive) | 
CC[N+](CC)(CC)Cc1ccccc1 | 7.84% (inactive) | 
CCCCC/C=C\CCC=O | 2.83% (inactive) | 
Cc1c(C)n(CCN(C)C)c2ccc(C(=O)OCCN(C)C)cc12 | 1.3% [at 28.5 µM] (inactive) | 
C/C(=N\O)c1ccc(OCC(=O)N2CCCCC2)cc1 | 49.2% [at 28.5 µM] (inactive) | 
Cc1cccc(C)n1 | 0.622% (inactive) | 
COCCCCCCCCOCCC[Si](C)(O[Si](C)(C)C)O[Si](C)(C)C | -7.76% (inactive) | 
Cc1ccco1 | -4.85% (inactive) | 
CC(=O)Nc1cccc(C)c1 | 67.1% (inactive) | 
NS(=O)(=O)c1cc2c(cc1C(F)(F)F)NCNS2(=O)=O | 14.2% [at 28.5 µM] (inactive) | 
CC(C)=CCC/C(C)=C/CC/C(C)=C/C(=O)OCC(=O)[C@@]1(O)CC[C@H]2[C@@H]3CCC4=CC(=O)C=C[C@]4(C)[C@H]3[C@@H](O)C[C@@]21C | 98.1% [at 28.5 µM] (inactive) | 
CC1(C)OC(=O)Nc2ccc(Br)cc21 | -6.75% [at 28.5 µM] (inactive) | 
CCN(CC)CCOc1ccc(C(O)(Cc2ccc(Cl)cc2)c2ccc(C)cc2)cc1 (stereo not given) | -13.2% [at 28.5 µM] (inactive) | 
CCCCCN(CCCCC)C(=O)C(CCC(=O)O)NC(=O)c1ccc(Cl)c(Cl)c1 (stereo not given) | -20.8% [at 28.5 µM] (inactive) | 
CC(=O)Nc1ccc(S(N)(=O)=O)cc1 | 57.7% (inactive) | 
O=C(O)c1snc(Cl)c1Cl | 4.89% (inactive) | 
CCn1c2ccccc2c2cc([N+](=O)[O-])ccc21 | -19.9% (inactive) | 

SMILES | activity, negative = inhibition | Potency
CCOc1nc(F)cc2nc(S(=O)(=O)Nc3c(Cl)cccc3C(=O)OC)nn12 | -13.7% (inactive) | 
CCC(=O)c1cccc(Cl)c1 | 11% (inactive) | 
[O]=[Mo](=[O])=[O] | -16.5% [at 12.7 µM] (inactive) | 
CC1(C)S[C@@H]2[C@H](N=CN3CCCCCC3)C(=O)N2[C@H]1C(=O)O | 6.69% [at 28.5 µM] (inactive) | 
CCCCCC(=O)OCCc1ccccc1 | -57.5% (inactive) | 
CCCCCCCCC(=O)Cl | 4.32% (inactive) | 
Cc1ccsc1/C=C/C1=NCCCN1C | -21.8% [at 28.5 µM] (inactive) | 
CC(C)(C)NCC(O)COc1cccc2c1CCC(=O)N2 (stereo not given) | -32.6% [at 28.5 µM] (inactive) | 
CC(=O)C1CCCCC1=O (stereo not given) | 9.87% (inactive) | 
O=c1[nH]c(=O)n([C@H]2O[C@H](CO)[C@@H](O)[C@@H]2O)cc1/C=C\Br | 33.2% [at 28.5 µM] (inactive) | 
CC1(C)CC(N)CC(C)(C)N1 | -0.0857% (inactive) | 
Cc1cccc(N(C)C(=S)Oc2ccc3c(c2)CCC3)c1 |  | 1.3 µM (active)
OCC(F)(F)F | 11.1% (inactive) | 
CCCCCCC(CO)CCCC (stereo not given) | -24.9% (inactive) | 
C=CCCCC | 53.9% (inactive) | 
O=S(O)O | -15% [at 12.7 µM] (inactive) | 
Nc1c2c(nc3ccccc13)CCCC2O (stereo not given) | 11.1% [at 28.5 µM] (inactive) | 
COc1ccc2[nH]c(S(=O)Cc3ncc(C)c(OC)c3C)nc2n1 (stereo not given) | 6.02% [at 28.5 µM] (inactive) | 
CCCCCCCCCC(=O)N(C)C | -5.31% (inactive) | 
Cc1cscn1 | 2.94% (inactive) | 
